Assay outcomes (PubChem BioAssay)
CDC25B CDK2 inh: human CDC25B-CDK2/CyclinA binding inhibition; z-score (no concentration beside the values); HTRF CDC25B-CDK2/CyclinA binding, anti-His/anti-Flag; active compounds read high; P30305+P24941; 94,000 tested, 0.72% active; in the data active means z-score above about 3.2
HIV TAR-Tat: HIV-1 TAR-Tat binding disruption. HIV-1 TAR RNA, Tat peptide displacement FRET; active compounds read high. z-score (concentration not given with the values). 100,000 tested, 0.6% active. AID 1259389; active means z-score of 3 or more in at least 2 runs
Starred values were filed as active, the others as inactive; nt = no result shown. Compounds with a hit are over-represented: about 0.86% of the library has one in this group of screens.

SMILES | CDC25B CDK2 inh | HIV TAR-Tat
O=c1c2c(nc3cc(-c4ccco4)[nH]n13)CSC2 | 18.5* | nt
COc1ccc(C2Nc3cccc4cccc(c34)N2)cc1Br | 1.54 | 26.3*
CCNc1ncnc2c1cnn2-c1ccc(C)cc1 | nt | 0.22
Cc1ccc2nc(NC3=NCN(C(C)C)CN3)nc(C)c2c1 | 8.12* | -1.03
Cc1nc2sc(C(c3ccc(F)cc3)N3CCN(c4cccc(Cl)c4)CC3)c(O)n2n1 (configuration not stated) | -1.79 | nt
O=S(=O)(c1ccc(F)cc1)N1CCN(Cc2ccc3c(c2)OCO3)CC1 | 15.8* | 0.6
O=C(Nc1ccc2oc(-c3ccccc3)nc2c1)c1nc(-n2cnnc2)ccc1Br | nt | 2.47
Cc1ccc(-c2c(N3CCN(c4cc(C)ccc4C)CC3)c(=O)c2=O)cc1 | nt | 1.46
Cc1ccc(-c2nnc3c(=O)[nH]c4ccccc4n23)cc1 | 0.85 | -0.24
COc1ccc(CN2CCc3nc(N4CCN(C)CC4)ncc3C2)c(OC)c1 | nt | 1.95
O=C(Nc1ccc(C(F)(F)F)cn1)c1cccnc1Oc1ccc(Cl)cc1 | -1.22 | nt
C=CCSc1nc2c(c(=O)[nH]1)C(c1ccc(O)c(O)c1)CC(=O)N2 (configuration not stated) | 16.1* | 18.5*
Cc1c(C(=O)O)sc2ncnc(Nc3ccc(C(C)C)cc3)c12 | nt | 2.58
Oc1ccc2c(c1)O[C@H](c1ccc(O)c(O)c1)[C@@H](O)C2 | nt | 3.12
COC(=O)[C@@]1(C)CC[C@]2(C)CC[C@]3(C)C(=CCC4[C@@]5(C)CCC(O)C(C)(C)C5CC[C@]43C)C2C1 (some centres not stated) | 5.18* | nt
Cc1ccc(-n2cnc3cc(NCc4ccncc4)ccc32)cc1 | 3.5 | -0.08
COc1ccc(C2CC(=O)N3CN(c4ccc(F)cc4)CSC3=C2C#N)c(OC)c1 (configuration not stated) | 4.41* | -2.14
O=C(O)c1ccc2nc3c(nc2c1)-c1cccc2cccc-3c12 | -2.6 | 5.9*
CCNc1nc2[nH]c(=O)cc(O)c2s1 | 10.6* | -0.15
CCCNC(=O)c1noc(C(C)C)c1[N+](=O)[O-] | -1.52 | -0.05
COc1cc2c(NC3CCN(C)CC3)cc(N3CCCCN(C)CC3)cc2cc1OCCOCCN(C)C | nt | 8.27*
COc1cc(CNc2ccc3[nH]c(=O)[nH]c3c2)cc(Br)c1OC | 8.68* | -0.05
CC(Sc1nc2c(c(=O)[nH]1)CCCC2)C(=O)Nc1ccc(Br)cc1 (configuration not stated) | -1.92 | 12.9*
CCC(N)Cn1nnn(-c2ccccc2)c1=O (configuration not stated) | -1 | -0.04
CSc1nc2c(c(=O)[nH]1)C(c1ccc(O)c(O)c1)CC(=O)N2 (configuration not stated) | 5.59 | 17.7*
SMILES | CDC25B CDK2 inh | HIV TAR-Tat
O=c1c(S(=O)(=O)c2ccccc2)cn(Cc2ccccc2F)c2ccc(F)cc12 | -0.94 | 0.23
O=C(O[C@@H]1Cc2c(O)cc(O)cc2O[C@@H]1c1cc(O)c(O)c(O)c1)c1cc(O)c(O)c(O)c1 | nt | 25.1*
Cc1sc2c(c1C)CSC(C(=O)NCc1ccco1)=C2 | nt | 3.56*
Cn1c(C(=O)N2CCCC(C(=O)N3CCN(c4ccccn4)CC3)C2)cc2sccc21 (configuration not stated) | -1.43 | 1.99
O=c1[nH]c2ccc(NCc3ccc(-c4ccccc4)o3)cc2[nH]1 | 3.6 | -0.75
O=C(CSc1nc(-c2ccc(Cl)cc2)nc2cc(=O)[nH]n12)Nc1ccccc1 | nt | 16.8
O=C(CSc1ncnc2c1sc1cccc(F)c12)NCCc1ccco1 | nt | 11.7*
O=C(CCC(=O)N1CCSc2ccccc21)NCCC1=CCCCC1 | nt | 0.75
Cn1c(-c2ccc(Br)cc2)cnc1NCc1ccc(F)cc1 | -1.66 | -0.4
CC1=C(c2ccc(C(C)C)cc2)S(=O)(=O)NC1=NC(C)(C)C | -3.81 | -0.77
CCCN1CCN(c2cc(NCCCC(=O)O)c3c4c(onc24)-c2ccccc2C3=O)CC1 | -2 | -5.83
COc1cc(C2CC(=O)N3CN(Cc4ccco4)CSC3=C2C#N)ccc1OCc1ccccc1 (configuration not stated) | -0.88 | -1.24
CSc1sc(C(=O)NNC(=O)Nc2ccc(Cl)cc2)c2c1C1(CCC2)SCCS1 | -1.46 | nt
CC1CC(=O)Nc2cc(S(=O)(=O)N(Cc3cccs3)C3CCCC3)ccc2S1 (configuration not stated) | nt | 1.5
